From PubChem
This excerpt belongs to a sample that is enriched for hits.
G9a block = blocks human histone lysine methyltransferase G9a | G9a H3K9 monomethylation, AlphaScreen, 2 h | Potency, µM (series often up to 102 µM), for the others: top-dose activity, negative = inhibition, usual class: inhibitors | actives 8.8% (n = 350,000); further: on the % scale 0 is the no-effect control and ±100 the full control effect; nearly all actives have a fitted effect of over 75% in size
Target sequence (Q96KQ7 913-1193 limits assumed): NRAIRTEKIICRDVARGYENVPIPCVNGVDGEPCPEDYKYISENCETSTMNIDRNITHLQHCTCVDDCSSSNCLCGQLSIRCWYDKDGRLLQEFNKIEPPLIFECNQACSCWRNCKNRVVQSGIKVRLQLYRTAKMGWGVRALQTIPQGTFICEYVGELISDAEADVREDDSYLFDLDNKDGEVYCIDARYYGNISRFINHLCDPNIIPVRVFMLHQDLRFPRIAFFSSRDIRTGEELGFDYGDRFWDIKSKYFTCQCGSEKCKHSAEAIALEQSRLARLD
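Quantitative HTS format: methyltransferase activity on a biotin-tagged H3K9 peptide is measured by AlphaScreen, using a rabbit anti-monomethyl-H3K9 antibody with streptavidin donor and anti-IgG acceptor beads. Final levels are 20 nM enzyme, 500 nM peptide, 20 uM SAM; 2 h RT.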
Glioma ERSR ind = inducers of ER stress response in human glioma cells; Potency, µM, for inactives: top-dose activation, actives largely listed as activators; actives 0.02% (n = 420,000); U87-MG GRP78 promoter luciferase reporter, 16 h; AID 602332; further: series mostly up to about 76 µM; % of control where 0% means no effect; nearly all actives have a fitted effect of over 35% in size
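Stably transfected U87-MG glioma cells carrying a GRP78-based luciferase sensor; 16 h compound incubation. Luminescence end-point read 10 min after Bright-Glo addition at room temperature.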
VDR inhibitor = inhibitors of human vitamin D receptor | P11473 | VDR-SRC2-3 peptide fluorescence polarization, 2 h | Potency, µM, for the others: max response, negative = inhibition, hits mostly inhibitors | actives 0.93% (n = 400,000); further: on the % scale 0 is the no-effect control and ±100 the full control effect
Target sequence (P11473 whole entry, looked up): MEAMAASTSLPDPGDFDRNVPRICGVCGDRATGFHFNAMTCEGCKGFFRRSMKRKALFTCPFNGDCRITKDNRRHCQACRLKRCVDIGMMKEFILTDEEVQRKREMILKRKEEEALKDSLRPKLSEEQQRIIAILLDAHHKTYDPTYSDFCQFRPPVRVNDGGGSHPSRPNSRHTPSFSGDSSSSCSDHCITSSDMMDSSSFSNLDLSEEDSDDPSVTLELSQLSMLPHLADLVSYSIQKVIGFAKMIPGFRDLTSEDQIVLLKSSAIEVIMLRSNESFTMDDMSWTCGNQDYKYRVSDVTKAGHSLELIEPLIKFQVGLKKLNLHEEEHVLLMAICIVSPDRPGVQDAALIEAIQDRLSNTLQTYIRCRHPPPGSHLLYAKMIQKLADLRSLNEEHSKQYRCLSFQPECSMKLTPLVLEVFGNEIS
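Reagent solutions, kept cold and dark, are dispensed first; compounds are then pinned in at 23 nl, plates briefly spun, and incubated 2 h at ambient temperature. Inhibition of VDR–SRC2-3 peptide binding is read by fluorescence polarization.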
12-LOX inh = ALOX12 (human) lipoxygenase inhibition | Potency, µM (highest dose often 108 µM), without a hit: at the highest dose activity change, negative = inhibition, actives largely listed as inhibitors | actives 1.1% (n = 580,000) | P18054 | purified 12hLO, xylenol orange hydroperoxide absorbance; further: on the % scale 0 is the no-effect control and ±100 the full control effect
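Purified human 12hLO at 150 nM in 25 mM Hepes, 0.01% Triton X-100, pH 7.0, preincubated 15 min at room temperature with compound. Reaction started with 40 uM arachidonic acid, 30 min at room temperature. Hydroperoxide measured by Fe-xylenol orange, 573/405 nm absorbance ratio.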
Sfp PPTase inh = inhibitors of Bacillus subtilis Sfp phosphopantetheinyl transferase; Biochemical Sfp PPTase activity, qHTS; Q9F4F7; Potency, µM, inactives show largest response in the series, negative = inhibition, actives largely listed as inhibitors; actives 3.5% (n = 310,000); AID 1490;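 further: the enzyme is Sfp with the accession as filed and its product quenches rhodamine fluorescence; 0% = enzyme reaction without inhibitor and -100% = no enzyme wells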
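Sfp 15 nM + cpd, 15 min RT; start w/ rhodamine-CoA 5 uM, BHQ-2-YbbR 12.5 uM (final); 50 mM Hepes pH 7.6, 10 mM MgCl2, 0.01% NP-40, 0.01% BSA; read 525/598 nm at 0 and 30 min.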
* hit, by the source's call; ? = inconclusive; . = not tested or not shown; ! = not confirmed by another sample; [ ] = dose if it differs, or a comment. The call rests on the fitted dose curve; in most records, active means well fitted curve in the direction sought with a large enough effect; inconclusive means small, poorly fitted or top-dose-only effect, or another doubt; inactive means no such curve, though single readings can be large; an effect the other way counts as inactive or inconclusive. Potency means the concentration at half of the fitted maximal effect.

SMILES	G9a block	Glioma ERSR ind	VDR inhibitor	12-LOX inh	Sfp PPTase inh
CC(=O)c1c(C)[nH]c(C(=O)C(C)OC(=O)c2cc(F)cc(F)c2)c1C (stereo not drawn)	.	.	.	1%	.
CC1CC(OCC(O)C[N+]2(C)CCOCC2)CC(C)(C)C1 (stereo not drawn)	40µM*	1%	-6%	?	6%
COc1ccc2c(c1)cc(CNc1ccc(OC)c(OC)c1)c(=O)n2CC(=O)Nc1ccc(F)cc1	2.8µM*	-4%	9%	0%	.
Cc1cnc(N2C(=O)c3ccc([N+](=O)[O-])cc3C2=O)s1	56µM*	-4%	3%	-24%	-4%
COC(=O)c1ccc(-n2c(C)cc(/C=N/n3cnnc3)c2C)cc1	56µM*	-5%	6%	223%	-1%
Cc1cc(/C=C2\SC(=S)NC2=O)cc(C)c1O	40µM*	7%	-9%	0%	13%
COC(=O)c1sc2ccccc2c1C(=O)OC	?	-1%	-13%	4%	6%
S=C(NCc1ccco1)N1CCN(c2ccc(Cl)cc2)CC1	?	0%	12%	-20%	7%
Cc1ccc2sc(NNC(=O)c3cc(=O)c4ccccc4o3)nc2c1C	7.1µM*	1%	7.9µM*	?	8.9µM*
CNC(=S)N(Cc1ccco1)Cc1cc2cc3c(cc2[nH]c1=O)OCCO3	79µM*	-2%	-22%	-17%	28µM*
COCCn1c(C23CC4CC(CC(C4)C2)C3)n[nH]c1=S	?	-5%	-12%	?	32µM*
C/C(=N/NC(=O)c1ccc(C)cc1)C(C)(C)C	.	.	.	22%	.
Cc1ccc2cc(N)ccc2n1	.	-1%	13%	5%	6%
Cc1cc(NC(=O)Nc2ccc3c(ccn3C)c2)sn1	32%[59 µM]	?	2%	-2%	79µM*
O=C(NC(=S)Nc1ccccc1N1CCN(C(=O)c2ccccc2)CC1)c1cccs1	11%	-1%	-7%	16µM*	4%
c1ccc(C2=NN(c3ccccc3)CC2)cc1	42%[59 µM]	6%	-10%	11%	1%
O=C(O)c1cc(-c2ccc(N3CCOCC3)cc2)nn1-c1ccc(F)cc1F	45µM*	-5%	-16%	?	13%
COc1ccccc1C(=O)CSc1n[nH]c(N)n1	?	1%	-9%	-3%	89µM*
O=c1cc(CO)oc(C(Nc2ccccn2)c2cccc(F)c2)c1O (stereo not drawn)	1.3µM*	-5%	16µM*	-16%	10µM*
COc1ccc(C(=O)c2sc(Nc3cccc(OC)c3)c(C(=O)Nc3cccc(C)c3C)c2N)cc1	?	13µM*	28%	-14%	-6%
CCN(CC)c1ccc(NC(=O)CCCCCN2C(=O)c3ccccc3C2=O)cc1	2.5µM*	-5%	2%	0%	-11%
CCc1nn(-c2ccccc2)c(N)c1C#N	9%[59 µM]	0%	-10%	3%	13%
COc1ccc(C2=NN(c3ccc(C(=O)O)cc3)C(c3ccc(OC)c(OC)c3)C2)cc1 (stereo not drawn)	39%	8%	-18%	?	-6%
COC(=O)c1sc(N2C(=O)C(O)=C(C(=O)c3ccc(C)o3)C2c2ccc(F)cc2)nc1C (stereo not drawn)	13µM*	0%	-8%	-57%	?
Cc1cc(C)cc(CC(CC(=O)O)C(=O)Nc2cccc(C(F)(F)F)c2)c1 (stereo not drawn)	.	.	.	15%	.
SMILES	G9a block	Glioma ERSR ind	VDR inhibitor	12-LOX inh	Sfp PPTase inh
O=C(N/N=C/c1cccs1)c1cc(-c2cccs2)nc2ccccc12	.	.	.	50%	.
O=C1C(c2ccccc2)CC2(CCN(Cc3cccc(O)c3)CC2)CN1C1CC1 (stereo not drawn)	.	.	.	53%	.
O=C(CSCc1ccco1)N1CCc2ccccc21	71µM*	-2%	-18%	.	13%
Cn1c(CSCc2ccccc2)n[nH]c1=S	7.9µM*	-4%	-14%	-28%	12%
Nc1ccsc1C(=O)N1CCC2(CCC(=O)N(CC3CCCO3)C2)CC1 (stereo not drawn)	.	.	.	7.9µM*	.
Nc1c(N(Cc2ccco2)C(=O)c2ccc(Br)cc2)c(=O)[nH]c(=O)n1Cc1ccccc1	11%[12.7 µM]	-2%	-16%	28µM*	.
Cc1ccc(C(=O)Nc2ccc(Cl)c(C(F)(F)F)c2)cc1Cl	.	.	.	-1%	.
Cc1cccc(C)c1-c1nc(C(=O)NCCc2ccc(Cl)cc2)n2ccccc12	.	.	.	59%	.
Cc1ccc(C)c(NNC(=O)C(=O)NNc2cc(C)ccc2C)c1	28µM*	-2%	4%	-29%	15%
O=c1[nH]c(Cc2ccccn2)nc2scc(-c3ccc(Cl)cc3)c12	40µM*	-1%	-15%	?	-26%
CC(C)n1nc(C(=O)Nc2ccc(F)c(F)c2)c2ccccc2c1=O	.	.	.	18%	.
CCC1(CC)N([O-])C(C)=C(c2ccccc2)[N+]1=O	10%	-4%	3%	13%	-1%
COc1cc2c(cc1OC)CN(Cc1ccc(C)s1)CC2	8.9µM*	-3%	2%	-11%	-21%
Cc1ccc(C2CC2C(=O)N(Cc2ccncc2)C2CC2)s1 (stereo not drawn)	.	.	.	8%	.
NC(=S)Nc1cc(Cl)cc(Cl)c1	7%[59 µM]	-3%	16%	?	5%
Cc1cc(CNC(=O)C2CCCN2C(=O)OC(C)(C)C)ccc1F (stereo not drawn)	.	.	.	0%	.
COc1cc(CNc2ccc3[nH]c(=O)[nH]c3c2)ccc1OCc1ccc(Cl)cc1	.	?	22%	?	-13%
CCOc1ccc(-n2c(C)cc(/C=N/NC(=O)C(N)=O)c2C)cc1	?	2%	9%	11%	-12%
CC(=O)Nc1cccc(NC(=O)c2cc(-c3cccs3)nc3ccccc23)c1	.	.	.	-27%	.
COc1ccc(NC(=O)CN2CCN(CC(=O)Nc3ccccc3F)CC2)cc1OC	45µM*!	-5%	33%	9%	10%
COc1ccc2[nH]c(N=Nc3ccccc3C)c(O)c2c1	13µM*	5%	1%	?	-10%
Cc1ccnc(NC(c2ccsc2)c2ccc3ccc(C)nc3c2O)c1 (stereo not drawn)	-152%[59 µM]	-4%	40µM*	?	?
CS(=O)(=O)N1CCN(C(=O)CNc2cc(Cl)ccc2F)CC1	.	.	.	6%	.
CCCSc1nnc(NC(=O)CSc2sc3c(O)cc(=O)[nH]c3c2C#N)s1	11µM*	-4%	-1%	50µM*	?
COc1ccc(N2Cc3ccc(C(=O)N/N=C\c4ccc(O)cc4O)cc3C2)cc1	28µM*	.	.	.	-13%
CCn1c(C(C)NS(=O)(=O)c2ccc(Cl)cc2)n[nH]c1=S (stereo not drawn)	.	2%	-3%	?	2%
CCOc1ccc(N)cc1OC	50µM*	-1%	-13%	2%	5%
CN(CC(=O)Nc1ccccc1F)CC(=O)Nc1ccc(F)c(F)c1F	1%	-2%	-6%	-4%	?
COc1ccc(Br)cc1CN(C)CC(=O)NCCc1ccccc1	4µM*	-2%	-12%	?	-84%
CCCCNC(=O)c1sc(=S)n2c1[nH]c(=O)c1ccc(C(=O)NCCc3ccc(OC)c(OC)c3)cc12	25µM*	-4%	?	.	12%
